Results on 21 compounds are retold here after PubChem BioAssay AID504660 (National Center for Advancing Translational Sciences (NCATS), 2011).

SMILES strings stand for the structures. Values joined by “and” are separate entries in the source; they are usually repeats but may differ in a detail not shown here. Equal values may be shown once. About 3,700 (1%) of roughly 360,000 compounds were called active. The sample as a whole holds a higher share of actives than the screen did. A number with no mark means an inactive call. Cut-off read from the data, not from the text of the source: active = activation above about 30%; inactive = the rest.

D(1A) dopamine receptor (Homo sapiens), sequence (P21728 whole entry, looked up): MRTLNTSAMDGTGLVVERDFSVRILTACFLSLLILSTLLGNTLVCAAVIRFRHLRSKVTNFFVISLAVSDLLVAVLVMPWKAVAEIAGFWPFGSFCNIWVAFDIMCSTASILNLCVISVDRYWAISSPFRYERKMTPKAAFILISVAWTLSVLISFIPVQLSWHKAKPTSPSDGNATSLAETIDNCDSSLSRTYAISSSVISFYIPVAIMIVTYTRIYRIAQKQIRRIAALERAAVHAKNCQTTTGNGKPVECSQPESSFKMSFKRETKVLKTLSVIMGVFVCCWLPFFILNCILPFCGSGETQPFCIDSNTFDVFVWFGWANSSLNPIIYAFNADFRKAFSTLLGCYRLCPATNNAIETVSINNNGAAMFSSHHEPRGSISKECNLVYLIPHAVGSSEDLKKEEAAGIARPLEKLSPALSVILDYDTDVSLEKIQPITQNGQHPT

The test addresses D(1A) dopamine receptor (Homo sapiens) (UniProt P21728). Kind of test: Allosteric Agonists of the Human D1 Dopamine Receptor: qHTS. Note: 0% is about no effect. To be noted: HEK293 T-REx D1 cells, calcium flux, agonist mode; at 2 µM; stronger effect = higher value. The method, boiled down: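 Agonism was scored from calcium flux recorded over 180 s (1 read/s) after pintool compound addition, following a 10-cycle baseline. Cells were inducible force-coupled HEK293 TREx D1, plated overnight at 30 C and loaded with no-wash calcium dye.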
(qHTS replaces the single test concentration by a dilution series.)
As to `O=C(NCc1ccc2c(c1)CCN2C(=O)c1ccccc1)Nc1cc(F)ccc1F`, the activation was 2.32%.

For the compound `O=C(CCc1ccccc1)Nc1ccc(NC(=O)C2CC2)nc1`, the activation is 5.75%.

Turning to `Cc1ccc2sc(N(Cc3cccnc3)C(=O)C3COc4ccccc4O3)nc2c1C` (stereo unspecified), the activation is 20.1%.

As to `CC1CCCN(Cc2c(O)ccc3c(=O)c(Oc4ccc(C(C)(C)C)cc4)c(C(F)(F)F)oc23)C1` (stereo unspecified), the activation was -1.8%.

In the case of `COC(=O)CC1=NN(c2ccccc2)C(=O)C1`, the activation was 31.5% (active).

For `COCCCNCCOCCOc1ccc(Cl)cc1Br`, the activation was 13.2%.

Turning to `Cn1nnc(NC(=S)NC(=O)c2ccccc2)n1`, the activation is 4.22%.

With `COc1ccc(C(CCNCc2ccccc2F)c2ccc(F)cc2)cc1` (stereo unspecified), the activation was 41.1% (active).

Consider `CCc1ccccc1NC(=O)c1cc(-c2ccc3c(c2)OCO3)on1`, for which the activation was 1.41% and 1.39%.

Regarding `Cc1cc(C(F)(F)F)c(C#N)c(SCC(=O)NC2CC2)n1`, the activation was 2.38%.

In the case of `CCc1nc(-c2cc(S(=O)(=O)N3CCN(c4ccc(OC)cc4)CC3)ccc2OC)no1`, the activation was 4.75%.

On to `COc1ccc(C(=O)NC(=S)N2CCNC(=O)C2CC(=O)OC(C)C)cc1` (stereo unspecified), for which the activation is 2.67%.

With `Cc1ccc(C)c(CN2CCC(CNC(=O)Nc3ccc(C)c(F)c3)CC2)c1`, the activation is 26.2%.

For `CCOC(=O)c1ccc(NC(=O)CSc2nc3c([nH]c4ccccc43)c(=O)n2C)cc1`, the activation was 0.658%.

For the compound `COc1cccc(NC(=O)C(=O)NCC(c2ccc3c(c2)OCO3)N2CCN(C)CC2)c1` (stereo unspecified), the activation was 5.73%.

Turning to `Cc1cc(C)c(-c2n[nH]c3c2C(c2ccccc2F)N(CCO)C3=O)c(O)c1` (stereo unspecified), the activation was -0.0969%.

`COc1ccccc1C(=O)OCc1cc(=O)n2nc(-c3cccs3)sc2n1`: the activation is 0.554%.

For `CCCn1c(NCc2ccc(N(CC)CC)cc2)nc2ccccc21`, the activation was 15.4%.

For the compound `COC(=O)c1ccccc1NC(=O)c1ccc(C#N)cc1`, the activation was 1.68%.

`CN(c1ccccc1)c1ccc(/C=c2\s/c(=C(/C#N)C(=O)C(C)(C)C)n(Cc3ccco3)c2=O)cc1`: the activation was 86% (active).

As to `NC(=O)C1=C[C@H](c2csc3ccccc23)C[C@H](OCc2ccc(CO)cc2)O1`, the activation is 203% (active).
